# Assay outcomes (PubChem BioAssay)
# An excerpt weighted towards active compounds, which were near 6.2% of everything screened.
# SUMO Mot1 rescue: inhibitors of SUMOylation pathway: yeast Mot1-301 growth rescue; 320,000 tested, 1% active; S. cerevisiae Mot1-301 growth rescue, ATP luminescence, 38.5C; percent above DMSO median, 100 means doubled; growth rescue, % at 18.8 µM; AID 2716;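 active means every valid replicate shows activation above 250% relative to neutral control wells; inactive means the rest, any valid replicate at or below 250%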;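 further: OY570 slx delta 5 strain wells were the positive control but not used for scaling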
# AI-2 QS modul: Vibrio harveyi AI-2 quorum sensing modulation; Vibrio harveyi JMH597 AI-2 luminescence/OD600 ratio, 9 h; active compounds read low; strain lacks LuxN and CqsS sensors; 0 = neutral-control median; activity change, % at 7.5 µM; 300,000 tested, 0.4% active; in the data active means activity change below about -75%, passing the limit was not always enough;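 further: luminescence divided by OD600 gain over 9 h not by final OD600 alone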
# H9c2 protect: modulators protecting cardiomyocytes from myocardial damage | H9c2 cardiomyocytes, H2O2 injury protection, ATPLite, 2 h | protection from H2O2 cell death, % at 20 µM | 360,000 tested, 0.63% active | AID 588492;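 active means compounds giving at least 50% protection of heart cells from peroxide-induced death in the single-dose screen, raw or plate-pattern-corrected value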;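 further: 0% = DMSO wells with peroxide and 100% = DMSO wells without peroxide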
# NR3A LBD binder: modulators (binders) of human NR3A ligand-binding domain; 340,000 tested, 2.5% active; Tm shift relative to glycine control, % at 25 µM; NR3A LBD differential scanning fluorimetry, Tm shift; 0% = protein alone, 100% = glycine-bound protein;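 active means melting temperature shift of at least 10% of the positive control shift, at one fixed dose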
# AHR act: human AHR activation. AID 2796. P35869. AHR-responsive luciferase reporter cells, luminescence. 320,000 tested, 2.5% active. activation, % at 5 µM; in the data active means activation above about 47%;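 further: 0% = vehicle wells and 100% = reference agonist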
# Target sequence (P35869 whole entry, looked up): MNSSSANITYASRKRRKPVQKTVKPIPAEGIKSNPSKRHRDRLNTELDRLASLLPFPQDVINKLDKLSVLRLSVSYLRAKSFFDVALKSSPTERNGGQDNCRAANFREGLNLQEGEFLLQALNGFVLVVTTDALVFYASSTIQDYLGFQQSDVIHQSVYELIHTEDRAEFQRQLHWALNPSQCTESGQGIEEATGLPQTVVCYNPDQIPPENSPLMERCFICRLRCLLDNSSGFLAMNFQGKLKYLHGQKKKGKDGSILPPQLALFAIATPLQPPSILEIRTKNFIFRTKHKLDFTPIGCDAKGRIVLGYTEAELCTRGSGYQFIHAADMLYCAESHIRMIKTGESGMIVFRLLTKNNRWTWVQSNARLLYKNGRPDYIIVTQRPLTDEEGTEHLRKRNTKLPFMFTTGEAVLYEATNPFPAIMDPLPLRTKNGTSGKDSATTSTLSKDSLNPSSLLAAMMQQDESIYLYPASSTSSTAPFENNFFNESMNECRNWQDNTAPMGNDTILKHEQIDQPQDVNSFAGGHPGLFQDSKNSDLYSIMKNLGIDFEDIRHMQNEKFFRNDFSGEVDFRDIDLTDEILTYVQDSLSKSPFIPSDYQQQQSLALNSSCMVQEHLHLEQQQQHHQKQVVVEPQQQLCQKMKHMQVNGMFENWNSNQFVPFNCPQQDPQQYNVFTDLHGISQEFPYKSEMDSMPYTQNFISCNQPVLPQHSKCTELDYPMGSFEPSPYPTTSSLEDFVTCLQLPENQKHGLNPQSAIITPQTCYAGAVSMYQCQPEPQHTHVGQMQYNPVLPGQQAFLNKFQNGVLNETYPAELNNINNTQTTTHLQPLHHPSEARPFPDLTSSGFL
# NTR1 ag: agonists of human neurotensin receptor NTR1 | P30989 | NTR1-U2OS beta-arrestin-GFP spot imaging, agonist mode | activation, % at 20 µM | 330,000 tested, 0.17% active | AID 493036;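 active means activation at or above 40% of the spot to cytoplasm intensity ratio, with at least 20 cells analyzed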;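 further: 0% = DMSO without peptide and 100% = 100 nM NTR1 peptide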
# * hit, by the source's call; . = no result shown.
SMILES,SUMO Mot1 rescue,AI-2 QS modul,H9c2 protect,NR3A LBD binder,AHR act,NTR1 ag
CC(C)(C)OC(=O)C[C@@H]1C/C=C\C[C@@H](CC(=O)N(CCO)Cc2ccccc2)C(=O)NC[C@@H](c2ccccc2)OC1=O,4,.,16,-3,1,5
CCCCCCCCCCCCCCCC(=O)NCCc1c[nH]c2ccccc12,-14,-16,-6,0,8,9
O=C(CSc1nnc(NC(=O)c2ccccc2[N+](=O)[O-])s1)NCc1ccco1,-2,-4,-4,0,1,0
CCCc1cc(NCCCn2ccnc2)n2nc(C)c(-c3ccccc3)c2n1,2,6,14,0,63*,0
CC1CCN(C(=O)c2cc(-c3ccc(Cl)c(Cl)c3)on2)CC1,2,-80*,-6,6,-3,8
COC(=O)c1ccccc1NC(=O)c1cc2sccc2n1C,-3,17,-2,-2,65*,4
CS(=O)(=O)N(Cc1ccc(Cl)cc1)c1ccc(C(=O)N/N=C/c2cc3ccccc3nc2Cl)cc1,-2,22,21,10*,-1,17
Cc1[nH]c2ccccc2c1/C=N/NC(=O)C1CC1(c1ccccc1)c1ccccc1 (stereo unspecified),.,15,-18,12*,13,29
CCOC(=O)c1ccc(NC(=O)c2ccc3c(c2)C(=O)N(Cc2cccnc2)C3=O)cc1,19,5,-11,-9,3,3
O=c1[nH]c(CN2CCCC2)nc2sc3c(c12)CCC3,-5,12,56*,-1,-1,-1
O=C(CCOc1ccccc1)Nc1cccc([N+](=O)[O-])c1,11,-26,-2,-1,-4,0
Fc1cccc(/C=N/NC(=S)Nc2ccccc2Cl)c1,184,27,-7,0,76*,2
O=C(Nc1ccccc1)c1cc([N+](=O)[O-])ccc1NC1CCCCC1,-2,18,-3,-7,52*,8
Cc1ccc(C(=O)CC(=O)COc2ccc(Cl)cc2C)cc1,-7,5,64*,-4,2,1
Cc1ccc(NC(=O)Nc2cc(C(F)(F)F)c[nH]c2=O)cc1,0,16,-2,24*,28,9
COC(=O)C(Cc1ccc(O)cc1)N1Cc2ccccc2C1=O (stereo unspecified),25,18,-7,0,2,1
O=[N+]([O-])c1ccc2cn[nH]c2c1,0,17,7,14*,44,0
COc1ccc(Oc2ccc(NC(=O)c3ccccc3C)cc2)cc1,8,-32,-6,17*,-2,1
CC1(C)CC2CC(C)(CN2C(=O)COC(=O)Cn2[nH]c(=O)c3ccccc3c2=O)C1 (stereo unspecified),16,5,52*,-3,-4,-1
Fc1ccccc1CNC(=S)Nc1cccc(C(F)(F)F)c1,3,6,-11,14*,3,1
CCn1nc(C)c(CN2CCC(n3nccc3NC(=O)c3ccc4c(c3)OCO4)CC2)c1C,2,10,5,-2,1,-1
CN(C)c1ccc(/C=C/C(=O)c2ccc(O)cc2)cc1,.,.,-16,12*,.,.
COc1ccccc1NC(=O)CSc1nc(N)c(C#N)cc1C#N,-4,11,-5,-4,12,1
CC(C)c1ccc(S(=O)(=O)N(C)C2(C)CCS(=O)(=O)C2)cc1 (stereo unspecified),-8,29,6,-1,1,1
CC(=O)N1CCCC(C)(C(=O)Nc2cccc(OC(C)C)c2)C1 (stereo unspecified),.,.,-1,.,.,.
O=C(NNc1cccc(Cl)c1)c1cccnc1Cl,344*,1,1,1,-5,0
CCC1CCCCN1C(=O)CCn1c(=O)oc2ccccc21 (stereo unspecified),-21,6,6,0,1,-1
Cc1csc(NC(=O)Cc2c(F)cccc2Cl)n1,316,5,-4,-1,7,4
O=C(CSc1nc2c(sc3ccccc32)c(=O)n1CCO)NCc1ccco1,4,6,7,0,5,0
